Data reported in PubChem BioAssay AID2845 (The Scripps Research Institute Molecular Screening Center, 2010).
About 2,000 (87%) of roughly 2,300 compounds were called active. No stated cut-off is given here; in the data, active means activation above about 49%; inactive means the rest. The set was probably picked from earlier hits. Only a sample is shown.

Biological target: Aryl hydrocarbon receptor (Homo sapiens) (UniProt P35869)
Test: AHR activators, confirmation, cell-based, luminescence, luciferase reporter, human (AID 2845);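 further: HepG2 hepatoma cells carrying a DRE-driven firefly luciferase reporter; 0% = vehicle wells and 100% = reference agonist wells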
Details: human cells, AHR-responsive luciferase reporter, at 9 µM, active compounds read high

Aryl hydrocarbon receptor (Homo sapiens), sequence (P35869 whole entry, looked up): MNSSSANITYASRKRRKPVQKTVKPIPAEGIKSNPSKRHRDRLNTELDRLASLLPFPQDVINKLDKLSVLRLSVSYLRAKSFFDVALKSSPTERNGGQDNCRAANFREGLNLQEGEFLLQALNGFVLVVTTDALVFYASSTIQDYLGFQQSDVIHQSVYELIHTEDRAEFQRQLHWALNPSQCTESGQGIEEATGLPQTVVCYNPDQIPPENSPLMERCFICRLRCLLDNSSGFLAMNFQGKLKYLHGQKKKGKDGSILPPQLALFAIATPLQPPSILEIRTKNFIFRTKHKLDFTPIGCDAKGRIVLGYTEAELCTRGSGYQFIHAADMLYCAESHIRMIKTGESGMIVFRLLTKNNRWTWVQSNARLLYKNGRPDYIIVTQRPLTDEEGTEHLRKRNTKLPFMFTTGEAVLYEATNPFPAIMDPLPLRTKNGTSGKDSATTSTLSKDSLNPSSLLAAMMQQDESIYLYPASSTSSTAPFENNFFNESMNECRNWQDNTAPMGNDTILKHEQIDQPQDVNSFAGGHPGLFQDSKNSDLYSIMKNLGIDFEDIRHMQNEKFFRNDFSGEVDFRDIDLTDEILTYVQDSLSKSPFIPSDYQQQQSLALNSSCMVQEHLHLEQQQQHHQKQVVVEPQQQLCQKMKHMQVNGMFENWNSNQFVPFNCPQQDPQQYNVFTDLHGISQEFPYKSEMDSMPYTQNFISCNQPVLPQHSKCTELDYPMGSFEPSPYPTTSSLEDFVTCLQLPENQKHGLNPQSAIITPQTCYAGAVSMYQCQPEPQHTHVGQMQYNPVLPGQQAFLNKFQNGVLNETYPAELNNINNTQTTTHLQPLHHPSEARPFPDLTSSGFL

activation, active:
S=c1nc2ccccc2c2nc(-c3cccnc3)[nH]n12 125%
O=C(Nc1ccc(Cl)cn1)c1cnn2cccnc12 179%
CCN(CC)C(=O)Oc1ccc(Br)cc1C(=O)Nc1ccc(F)c(Cl)c1 124%
O=C(Nc1cccc(Cl)c1)C1CCCN(c2cnccn2)C1 (configuration not stated) 73%
Cn1cc(Cl)c(C(=O)NNC(=S)Nc2cccc(Cl)c2)n1 75.4%
COc1ccccc1N1CCN(C(=O)c2cc3c(-c4ccc(Cl)cc4)nn(C)c3s2)CC1 102%
O=C(N/N=C/c1ccco1)c1ccc(C(=O)N/N=C/c2ccco2)o1 73.2%
CN(C)S(=O)(=O)Oc1ccccc1C(=O)Nc1ccccc1Cl 99.1%
CCc1nc(Nc2ccc3nccnc3c2)c2oc3ccccc3c2n1 120%
CCCCC(=O)Nc1ccc(C(=O)Nc2cc(C(F)(F)F)ccc2Cl)cc1 92.7%
Cn1c(SCC(=O)c2ccccc2)ncc(C(=O)Nc2ccc(F)cc2)c1=O 120%
Cc1cccc(NC(=O)c2ccc3ccccc3n2)n1 128%
Cc1ccc(-c2nc(C#N)c(NCCCn3ccnc3)o2)cc1 107%
O=C(CSc1ccccn1)Nc1nc2c(ccc3ccccc32)s1 130%
S=c1[nH]nc(-c2cc(-c3ccsc3)n[nH]2)n1-c1ccccc1 103%
Clc1ccc(Nc2nc(-c3cccs3)cs2)nc1 141%
COc1ccc(Nc2nc(-c3ccccc3)cs2)cc1 91.2%
CN(C)c1nc(Nc2ccc(Cl)c(Cl)c2)nc(N(C)C)n1 129%
CCOc1ccccc1NC(=O)c1cccnc1 121%
CC(C)C(=O)Nc1c(C(=O)c2ccc(F)cc2)oc2ccccc12 84.4%
COCCNc1nc(-c2ccccc2)nc2c1oc1ccccc12 121%
CCn1c2ccccc2c2cc(NC(=O)C/C(C)=N/NC(=O)c3ccccc3N)ccc21 61.5%
COc1ccc(Cl)cc1C(=O)Nc1ccc(N(C)C(C)=O)cc1 78.6%
C=CCOc1c(Br)cc(/C=N\n2nnnc2N)cc1OC 77.9%
Cc1noc(C)c1/C=N/Nc1ccc2ccccc2n1 176%
O=C(Nc1ccc(C(F)(F)F)cc1)c1cccc(-n2cnnn2)c1 106%
O=C(Cn1cncn1)N/N=C/c1c2ccccc2cc2ccccc12 73.7%
Cc1cccc(N=Nc2c(O)[nH]c3ccc(F)cc23)c1 147%
COc1ccccc1NC(=O)C1=C(C)NC2=C(C(=O)CCC2)C1c1ccc(C)o1 (configuration not stated) 110%
COc1ccc(OC)c(-c2csc(-c3cccs3)n2)c1 94.4%
NS(=O)(=O)c1ccc(-c2ccc(/C=C3\SC(=O)NC3=O)o2)cc1 116%
O=C(Nc1cccc(Br)c1)c1ccc2snnc2c1 74.4%
NC(=O)Nc1ccccc1C(=O)NCCc1ccccc1 106%
CCC(C)NCC(=O)Nc1ccc([N+](=O)[O-])cc1C(=O)Nc1ccccc1F (configuration not stated) 88.2%
O=C(CC1Nc2ccccc2NC1=O)Nc1ccccc1 (configuration not stated) 119%
c1cnc(N2CCN(c3ccc4ccccc4n3)CC2)nc1 96.5%
O=C(CCCCn1c(=O)[nH]c2ccccc2c1=O)NCc1ccc2c(c1)OCO2 56.1%
CCSc1ccccc1C(=O)Nc1ccc2c(c1)OCO2 101%
Brc1ccc(C2=CC(c3ccco3)n3ncnc3N2)cc1 (configuration not stated) 90.4%
Cc1ccnc(NC(=O)c2ccc(Cl)c([N+](=O)[O-])c2)c1 60.8%
CC1Cc2ccccc2N1C(=O)CSc1nnc(C2CC2)n1C (configuration not stated) 47.2%
Cc1ccc(NC(=O)NNC(=O)c2sccc2-n2cccc2)cc1 101%
O=C(NCCCn1ccnc1)c1cc(-c2ccccc2)on1 323%
Cc1nc2sc(C(=O)c3ccccc3)c(N)c2c2c1CCCC2 97.5%
NNc1nc2c(Cl)cccc2s1 57.5%
COc1cc(NC(=O)c2ccc(-c3csc(C)n3)cc2)c(OC)cc1Cl 119%
O=C(Nc1cc(S(=O)(=O)Nc2ccc(Cl)cc2)ccc1O)c1ccc(F)cc1F 103%
CC(C(=O)N=Nc1c(O)n(C)c2ccc(Br)cc12)n1cnc2ccccc2c1=O (configuration not stated) 73.7%
Cc1cc(N2CCOCC2)nc(-c2ccc(Br)cc2)n1 60.3%
OCCNc1nc(Nc2ccc(Cl)c(Cl)c2)nc2ccccc12 83.8%
Cc1ccc(Cl)cc1NC(=O)C1CCCN(c2cnccn2)C1 (configuration not stated) 90.8%
Nc1[nH][nH]c(=O)c1N=Nc1ccc2c(c1)OCO2 74.9%
COc1ccc(NC(=O)c2ccco2)cc1NC(=O)c1ccc(C#N)cc1F 71.7%
CCOC(=O)N1CCN(C(=O)c2cc3c(-c4ccc(Cl)cc4)nn(C)c3s2)CC1 85.9%
COc1cccc(-n2c(SCC(=O)NC3CCCCC3)nc3n[nH]c(C)c3c2=N)c1 83.7%
Cc1nn2c3cc(N4CCOCC4)ccc3nc2c2ccccc12 85%
Brc1ccc(C2CC(c3ccccc3)=Nc3ccccc3N2)cc1 (configuration not stated) 80.8%
Brc1ccc(-c2noc(-c3ccccc3)n2)o1 162%
Cc1cccc(Nc2nc(-c3ccccc3)cs2)n1 131%
COc1ccc(C(=O)Nc2ccccc2C(=O)N/N=C/c2ccccc2OC)cc1 66.5%
COc1ccc(Nc2nnc(C)c3ccccc23)cc1 82.5%
Cc1ccnc(-n2sc3ccccc3c2=O)n1 55.4%
Cc1c(C(=O)NCC(c2ccco2)N2CCCC2)oc2ccc(Cl)cc12 (configuration not stated) 75.5%
Cn1c(C(=O)NCCc2ccsc2)cc2c(=O)n(C)c3ccccc3c21 65.4%
CSc1ccc(C#N)cc1NC(=O)c1ccc(Cl)cc1 86.5%
Cc1cccc(NC(=O)Nc2ccc3c(c2)OCO3)n1 123%
CCn1ccnc1CN(C)Cc1nc(-c2ccc3c(c2)OCO3)no1 79.9%
CCOC(=O)c1ccc2[nH]c3c(c2c1)CCCC3NC=O (configuration not stated) 89.1%
Cc1nnc(NC(=O)/C=C/c2ccco2)s1 127%
Cn1nc(-c2ccc(Cl)cc2)c2cc(C(=O)NCc3ccco3)sc21 148%
COc1cc(CNCc2ccc3c(c2)OCO3)c([N+](=O)[O-])cc1OC 87.3%
COc1cc(/C=N/N=C(\N)c2nonc2N)cc(OC)c1OC 101%
CCOC(=O)c1nc(-c2ccc3c(c2)OCO3)[nH]c1C 68.3%
N#C/C(=C(/O)COc1cccc2ccccc12)c1nc2ccccc2[nH]1 84.1%
O=C(Nc1ccc(OC(F)(F)F)cc1)c1ccc2c(c1)no[n+]2[O-] 127%
O=C(Nc1ccc(C2CC2(Cl)Cl)cc1)c1cccc([N+](=O)[O-])c1 (configuration not stated) 96.2%
Cc1nn(-c2ccccc2)c2[nH]c(C(F)(F)F)cc(=O)c12 52.9%
CCC(=O)NC(=S)Nc1ccc(NC(=O)c2ccco2)c(Cl)c1 82%
Cc1csc(NC(=S)Nc2cccc(Cl)c2)n1 98.7%
O=C(Cn1c(NCCO)nc2ccccc21)c1ccc(Cl)cc1Cl 115%
COc1cc2ccccc2cc1C(=O)Nc1ccc(N2CCOCC2)cc1 118%
COc1cccc(OC)c1C(=O)Nc1ccc(N2CCCCC2)cc1 80.7%
COc1ccccc1Nc1ncnc2c1oc1ccccc12 132%
COc1ccc2nc(Nc3nc(-c4ccncc4)cs3)sc2c1 101%
COc1cccc(-c2nc3cc(C)ccc3o2)c1 47%
Cc1nn(Cc2ccc(Cl)cc2)c(Cl)c1/C=N/NC(=O)c1cccnc1 74.2%
Cc1ccc(NC(=O)Nc2cccnc2)cc1 67.7%
C/C(=N\NC(=O)CNc1cccc2ccccc12)c1ccc(Br)s1 79.5%
CCn1c(NC(=O)c2nn(C)cc2Br)nc2ccccc21 70.7%
Cc1cc(O)c(C(=O)/C=C/c2c(F)c(F)c(F)c(F)c2F)c(=O)o1 69.7%
C/C(=N\NC(=O)c1cccnc1)c1ccc(-n2ccnc2)cc1 86.3%
C=CCNC(=O)CSc1nc2sc(C)c(C)c2c(=O)[nH]1 53%

activation, inactive:
CC(=O)Nc1ccc(-c2nc3ccccc3o2)cc1 -4.38%
C/C(CC1CC(C)(C)OC1=O)=N/Nc1nc(-c2ccccc2)cs1 (configuration not stated) -2.24%
CCNC(=S)N1CCC(c2nc3cc(C)c(C)cc3[nH]2)CC1 25.5%
O=C(Nc1ccc(-c2csc(Nc3cccc(C(F)(F)F)c3)n2)cc1)c1cccc(C(F)(F)F)c1 4.55%
O=C(NC1CC1)C1=C[C@H](c2c[nH]c3ccccc23)C[C@H](OCc2ccc(CO)cc2)O1 27.6%
O=C(N/N=C/c1c[nH]c2ccccc12)c1cc2ccccc2o1 42.3%
CC(C)n1ncc2c(C(=O)Nc3ccc(CC#N)cc3)cc(C3CC3)nc21 25.4%
COc1ccc(C2NC(=O)c3ccccc3N2)cc1 (configuration not stated) 39.3%
O=C(CSc1cccc2cccnc12)N/N=C/c1cccnc1 21.4%
CNC(=O)c1ccc2nc(NC(C)=O)sc2c1 22.7%
O=C(Nn1c(-c2ccc(Cl)cc2)nc2ccccc2c1=O)c1cccnc1Cl 28.5%
C(=N\Nc1ccc2ccccc2n1)/c1ccc2c(c1)OCO2 -10.8%
CC(C)n1cnc2c(Nc3cccc(Cl)c3)nc(N(CCO)CCCO)nc21 11.4%
CSc1ncccc1C(=O)Nc1nc2ccc(F)cc2s1 -8.12%
C/C(=N/NC(=S)Nc1ccccc1)c1ccc2c(c1)OCO2 16%
